Source: PubChem BioAssay (National Center for Advancing Translational Sciences (NCATS))
Sampled rows, rich in hits. Any-hit rate of the full collection: about 19%.
TDP1 cell CPT: qHTS for Inhibitors of human tyrosyl-DNA phosphodiesterase 1 (TDP1): qHTS in cells in presence of CPT. chicken DT40 Tdp1-/-;hTDP1 cells + 20 nM CPT, ATP luminescence, 48 h. Potency, µM (top dose mostly 46.2 µM), for the others: at the highest dose activity change, negative = growth inhibition, hits mostly inhibitors. 12% of 420,000 active. AID 686979, 2013; further: potency means the concentration at half of the fitted maximal effect; on the % scale 0 is the no-effect control and ±100 the full control effect; nearly all actives have a fitted effect of over 55% in size
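Chicken DT40 Tdp1-/- cells stably complemented with human TDP1 were seeded at 400 cells/well in medium containing 20 nM camptothecin, exposed to pin-transferred compounds, and grown at 37 °C for at least 48 hr. Viability was read as ATP luminescence.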
Chronic BCR inh: qHTS Assay to Find Inhibitors of Chronic Active B-Cell Receptor Signaling. AID 493014, 2011. ABC-DLBCL IkBa-CBG/CBR reporter, luminescence ratio, 4 h. Potency, µM (doses to about 46.1 µM), for inactives: at the highest dose activity change, negative = inhibition, hits mostly inhibitors. 0.05% of 340,000 active; active means well fitted inhibition curve with a large enough effect in the signal ratio, with a control signal flat, not every such curve was filed as active; inconclusive means small, poorly fitted or top-dose-only effect, or effect the other way, or a change in a side signal; the % refers to the signal ratio;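 further: potency means the concentration at half of the fitted maximal effect; plate controls were basal doxycycline-induced cells for no effect and cells given 10 µM MG132 for full effect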
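Doxycycline induced both beetle luciferases in TMD8 lymphoma cells; IKK-driven degradation limits the IkappaBalpha-fused green signal, while red luminescence normalises for cell number and nonspecific effects. Compounds tested up to 46 uM, 4 hrs.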
MCF10A rerep: A quantitative high throughput screen for small molecules that induce DNA re-replication in MCF 10a normal breast cells; MCF 10A DNA re-replication, Hoechst nuclear intensity, 48 h; Potency, µM (top dose mostly 46.1 µM), for inactives: top-dose activity, positive = re-replication, usual class: activators; 2.9% of 350,000 active; AID 624296, 2012; further: potency means the concentration at half of the fitted maximal effect; % of control where 0% means no effect; nearly all actives have a fitted effect of over 50% in size
IL1B secr inh: qHTS for Inhibitors of Inflammasome Signaling: IL-1-beta AlphaLISA Primary Screen; activity change, % at 57.5 µM; THP-1 LPS/ATP IL-1B secretion, AlphaLISA, 16 h; active compounds read low; 4.7% of 360,000 active; in the data active means activity change below about -50%; inconclusive means mostly about -30% to -49%; further: on the % scale 0 is the no-effect control and ±100 the full control effect
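THP-1 cells pretreated 1 hr with compounds (up to 57.5 uM final), then stimulated with LPS (250 ng/mL final) plus ATP (1.25 mM final); secreted IL-1B measured by AlphaLISA after 16 hr, decreased signal indicating inhibition.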
TDP1 cell noCPT: qHTS for Inhibitors of human tyrosyl-DNA phosphodiesterase 1 (TDP1): qHTS in cells in absence of CPT; DT40 Tdp1-/- hTDP1 cells, no CPT, ATP luminescence, 48 h; Potency, µM (series often up to 46.2 µM), for the others: top-dose activity change, negative = growth inhibition, usual class: inhibitors; 15% of 420,000 active; further: potency means the concentration at half of the fitted maximal effect; on the % scale 0 is the no-effect control and ±100 the full control effect; nearly all actives have a fitted effect of over 55% in size
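A cellular qHTS used chicken DT40 cells lacking endogenous Tdp1 but carrying stably transfected human TDP1. Compounds were applied without camptothecin, and cell growth kinetics were judged by ATP-dependent luminescence after ≥48 hr.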
SW480 rereplic: A quantitative high throughput screen for small molecules that induce DNA re-replication in SW480 colon adenocarcinoma cells; Potency, µM (doses to about 46.1 µM), without a hit: at the highest dose re-replication activation, hits mostly activators; AID 624297, 2012; SW480 DNA re-replication, Hoechst DNA content imaging, 48 h; 1.8% of 340,000 active; further: potency means the concentration at half of the fitted maximal effect; % of control where 0% means no effect; nearly all actives have a fitted effect of over 55% in size
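Image-based DNA-content assay: after two days of treatment, nuclei were labelled with the DNA dye Hoechst and imaged, and hits were compounds raising the count of nuclei showing high fluorescence intensity.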
* hit, by the source's call; i = inactive; ? = inconclusive; nt = no result given; [ ] = remark or other dose. Unless noted, the call rests on the fitted dose curve; in most records, active means well fitted curve in the direction sought with a large enough effect; inconclusive means small, poorly fitted or top-dose-only effect, or another doubt; inactive means no such curve, though single readings can be large; an effect the other way counts as inactive or inconclusive.

SMILES	TDP1 cell CPT	Chronic BCR inh	MCF10A rerep	IL1B secr inh	TDP1 cell noCPT	SW480 rereplic
Cc1nn(CCO)c(N)c1C1(O)C(=O)Nc2c(Cl)cc(Cl)cc21 (stereo not drawn)	4.11µM*	?	?	106.4	3.26µM*	?
CC(C)N(Cc1ccccc1)C(=O)C1CCCN(c2ncnc3c2nc2n3CCCCC2)C1 (stereo not drawn)	?	2.2%	3.3%	-9.4	18.4µM*	-42.4%
CN1C[C@@H]2[C@@H]3C(=O)N(Cc4ccccc4)C(=O)[C@@H]3[C@](Cc3ccccc3)(C1=O)N2C(=O)c1ccc(Br)cc1	-7.2%	nt	1.0%	-9.5	?	18.6%
Fc1ccc(N2N=C(c3cccs3)CC2c2ccccc2)cc1 (stereo not drawn)	-15.6%	?	2.59µM*	9.2	?	5.8µM*
CCCCn1c(N)c(N(Cc2ccccc2OC)C(=O)C(C)C)c(=O)[nH]c1=O	-3.8%	7.2%	?	i	-6.0%	-23.9%
CCn1cc2nc(SCc3ccccc3F)n(Cc3ccc(C)cc3)c(=O)c2n1	20.6µM*	nt	nt	nt	11.6µM*	nt
Cc1cccc(NC(=O)CSc2nc3ccc(NC(=O)CSc4nnnn4-c4ccccc4)cc3s2)c1C	nt	-1.7%	nt	nt	nt	nt
Cc1noc(C)c1CSCC(=O)N(C)CC(=O)Nc1ccc(F)c(F)c1F	-12.3%	2.9%	-3.5%	5.3	-18.5%	-3.8%
Cc1cc(C(=O)NNc2ccc(C(C)C)cc2)n(C(C)(C)C)n1	?	-3.1%	29.6%	25.3	-28.6%	-10.9%
CCOc1ccc(CCN2C(=O)C(=O)N([C@@H](Cc3ccccc3)CN3CCC[C@H]3CN3C(=O)C(=O)NC[C@@H]3Cc3ccccc3)C[C@@H]2Cc2ccc(O)cc2)cc1	?	nt	nt	-64.1*	?	nt
CCOC(=O)[C@]12CCC=C1N(CCC1=CCCCC1)C(=O)[C@H](CC(=O)N1CCN(C(=O)C3CC3)CC1)C2	-29.5%	nt	nt	3.4	-19.5%	nt
O=C(N/N=C/C=C\c1ccccc1[N+](=O)[O-])c1ccncc1	?	-14.0%	-2.6%	-6.6	?	2.7%
Clc1ccccc1OCCNc1nc(NCC2CC2)nc2ccsc12	16.4µM*	nt	nt	-15.9	8.2µM*	nt
CCC1CCCCN1C(=O)Cn1c(=O)n(-c2ccc(Cl)c(Cl)c2)c(=O)c2c(C)c(C(=O)N(C)C)sc21 (stereo not drawn)	-1.7%	-8.5%	nt	nt	-15.9%	nt
CCOC(=O)c1[nH]c2c(c1C)C(=O)CC(c1ccc(OC)c(OC)c1)C2 (stereo not drawn)	2.4%	2.0%	-3.3%	0.4	-33.9%	-4.6%
O=C(NNC(=O)C1CC2CCC1C2)c1sc2ccccc2c1Cl (stereo not drawn)	?	?	6.8%	-9.1	?	0.8%
COc1ccccc1-c1ccc([C@@H]2C[C@H]3[C@@H](CN2)CON3C)cc1	-19.3%	nt	nt	-4.4	-30.0%	nt
COc1cc(-c2cc(NC(C)=O)c3ncc(-c4ccc(C(C)=O)cc4)n3c2)cc(OC)c1OC	29.1µM*	nt	nt	-63.5*	?	nt
C[C@H](CCC(=O)NCC(=O)O)[C@H]1CC[C@H]2C3[C@H](O)C[C@@H]4C[C@H](O)CC[C@]4(C)[C@H]3C[C@H](O)[C@]12C (stereo partly drawn)	-0.5%	3.5%	-15.0%	10.0	16.9%	-76.1%
CCN(CC)CCCNC(=O)c1cc(-c2ccc(OC)c(OC)c2)on1	-2.4%	nt	nt	nt	32.2%	nt
Cc1ccc(Cl)cc1N1C(=O)CC(Sc2ncccn2)C1=O (stereo not drawn)	?	-9.1%	?	-12.0	20.6µM*	?
Nc1nc(CSC(=S)N2CCN(c3ccccc3)CC2)nc(Nc2ccccc2)n1	23.1µM*	7.3%	4.3%	-14.3	?	132.2%
COc1ccc2c(C(=O)c3ccc(C)cc3)n(Cc3ccc(C(N)=O)cc3)[n+]([O-])c2c1	?	?	46.7%	2.9	-24.6%	34.2%
COC(=O)[C@]1(C)N[C@H](CN(C)S(=O)(=O)c2ccccc2)[C@@H]2C(=O)N(Cc3ccccc3)C(=O)[C@@H]21	11.3%	-0.2%	7.3%	-13.7	7.7%	?
CCCS(=O)(=O)c1nc(S(=O)(=O)c2ccc(C)cc2)c(N2CCOCC2)s1	?	1.1%	-5.4%	-73.7*	?	?
